Results filed as inconclusive are left out. Calls of active or inactive are those of the source. Unless noted, the call rests on the fitted dose curve; in most records, active means well fitted curve in the direction sought with a large enough effect in the repeat runs; inconclusive means weak or mixed curves; inactive means no such curve, though single readings can be large; an effect the other way counts as inactive or inconclusive.
Tests used:
[1] = qHTS RealTime-Glo MT Cell Viability Assay in HEK293 cells - 24 hour (AID 1224886); further: nearly all actives have a fitted effect of over 50% in size; further: potency means the concentration at half of the fitted maximal effect; on activity change, negative = cytotoxicity: top concentration of the series differs between compounds
How it was run: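 Viability tracked continuously by luminescence as live cells reduce a prosubstrate for NanoLuc; HEK293 cells preincubated 5 h, compound-treated at 37 C, and read at 0, 8, 16, 24, 32 and 40 h.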

[2] = qHTS RealTime-Glo MT Cell Viability Assay in HEK293 cells - 8 hour (AID 1224887); further: nearly all actives have a fitted effect of over 50% in size; further: potency means the concentration at half of the fitted maximal effect; on activity change, negative = cytotoxicity: top concentration of the series differs between compounds
How it was run: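 Luminescence, which tracks viable cell number through reduction of the prosubstrate to a NanoLuc substrate, was read over continuous 37 C culture. Cells (600/well) were premixed with reagent and rested 5 h before 23 nL of compound in DMSO was pinned.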

[3] = A CellTox Green Cytotoxicity Assay to monitor cytotoxicity in HEK293 cells - 16 hour (AID 1224888); further: nearly all actives have a fitted effect of over 35% in size
How it was run: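 Fluorescence from a DNA-binding dye excluded by viable cells was measured repeatedly in the same HEK293 wells (600 cells/well) during continuous compound exposure at 37 C. Each assay gives one read point: 0, 8, 16, 24, 32 or 40 h.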

[4] = qHTS RealTime-Glo MT Cell Viability Assay in HepG2 cells - 0 hour (AID 1224889); further: nearly all actives have a fitted effect of over 50% in size
How it was run: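 Viability was tracked continuously by NanoLuc luminescence from prosubstrate reduced by living HepG2 cells, at successive time points over 40 h of compound exposure. Cells with reagent were preincubated 5 h at 37 °C before compound addition.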

[5] = A CellTox Green Cytotoxicity Assay to monitor cytotoxicity in HepG2 cells - 8 hour (AID 1224890); further: nearly all actives have a fitted effect of over 45% in size
How it was run: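 Real-time cytotoxicity: fluorescence of a cell-impermeant cyanine dye binding DNA of dead HepG2 cells, measured repeatedly (0–40 h) during compound exposure at 37 C. Cells seeded 600/well with reagent, dosed after 5 h.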

[6] = qHTS assay to identify small molecule antagonists of the estrogen receptor alpha (ER-alpha) signaling pathway using the BG1 cell line in the presence of 0.1 nM 17-beta-estradiol - cell viability counter screen (AID 1259241); further: nearly all actives have a fitted effect of over 40% in size
How it was run: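 VM7Luc4E2 cells (endogenous ER-alpha, 4×ERE-luciferase), hormone-starved 5 days in charcoal-stripped FBS, were treated with compounds plus 0.1 nM 17beta-estradiol for 22 hr at 37C; viability read in same wells as CellTiter-Fluor live-cell protease fluorescence.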

[7] = qHTS assay to identify small molecule HDAC inhibitors (AID 1259364); further: top concentration of the series differs between compounds; nearly all actives have a fitted effect of over 45% in size
How it was run: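 Luminescence read after 30 min room-temperature HDAC-Glo incubation measures cellular class I/II HDAC activity. Compounds were applied for 2 hr at 37 C to HCT-116 wild-type cells seeded the day before.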

[8] = qHTS assay to identify small molecule agonists of the sonic hedgehog signaling (Shh) pathway - cell viability counter screen (AID 1259366); further: nearly all actives have a fitted effect of over 50% in size
How it was run: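 NIH/3T3-derived 3T3 Gli1-Luc cells (stable Gli1-responsive firefly luciferase reporter) were seeded, rested 4 hr at 37 C/5% CO2, then exposed to compounds in DMSO for 24 hr; viability was read by CellTiter-Fluor fluorescence in the same wells.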

[9] = qHTS assay to identify small molecule antagonists of the sonic hedgehog signaling (Shh) pathway - cell viability counter screen (AID 1259367); further: nearly all actives have a fitted effect of over 55% in size
How it was run: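 Fluorescence read-out (CellTiter-Fluor, 1 hr at 37C) taken after 23 hr compound treatment of 3T3 Gli1-Luc cells stimulated with conditioned medium. Cells were seeded at 2,000 per well and pre-incubated 4 hr.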

[10] = qHTS assay to identify small molecule agonists of the sonic hedgehog signaling (Shh) pathway (AID 1259368; calls by dose curve; further: series mostly up to about 92 µM; nearly all actives have a fitted effect of over 15% in size)
How it was run: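 Luminescence was read after 30 min at room temperature with luciferase reagent. Before that, 3T3Gli1-Luc cells (NIH/3T3 clone, stable Gli1-Luc reporter; 2,000/well) were exposed to compounds for 24 hr at 37C, 5% CO2, compounds being added 4 hr post-plating.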

[11] = qHTS assay to identify small molecule antagonists of the sonic hedgehog signaling (Shh) pathway (AID 1259369; calls by dose curve; further: nearly all actives have a fitted effect of over 45% in size)
How it was run: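 Antagonist mode: compound added to 3T3 Gli1-Luc cells followed by conditioned-medium stimulation, 24 h at 37 C, 5% CO2. Inhibition taken as loss of Gli1-driven luciferase luminescence.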

[12] = biological target: Estrogen receptor beta (Homo sapiens) (UniProt Q92731); assay: qHTS assay to identify small molecule agonists of the estrogen receptor beta (ER-beta) signaling pathway (AID 1259377; active means well fitted activation curve with a large enough effect in the signal ratio in the repeat runs, not every such curve was filed as active; the % refers to the signal ratio)
Estrogen receptor beta (Homo sapiens), sequence (Q92731 whole entry, looked up): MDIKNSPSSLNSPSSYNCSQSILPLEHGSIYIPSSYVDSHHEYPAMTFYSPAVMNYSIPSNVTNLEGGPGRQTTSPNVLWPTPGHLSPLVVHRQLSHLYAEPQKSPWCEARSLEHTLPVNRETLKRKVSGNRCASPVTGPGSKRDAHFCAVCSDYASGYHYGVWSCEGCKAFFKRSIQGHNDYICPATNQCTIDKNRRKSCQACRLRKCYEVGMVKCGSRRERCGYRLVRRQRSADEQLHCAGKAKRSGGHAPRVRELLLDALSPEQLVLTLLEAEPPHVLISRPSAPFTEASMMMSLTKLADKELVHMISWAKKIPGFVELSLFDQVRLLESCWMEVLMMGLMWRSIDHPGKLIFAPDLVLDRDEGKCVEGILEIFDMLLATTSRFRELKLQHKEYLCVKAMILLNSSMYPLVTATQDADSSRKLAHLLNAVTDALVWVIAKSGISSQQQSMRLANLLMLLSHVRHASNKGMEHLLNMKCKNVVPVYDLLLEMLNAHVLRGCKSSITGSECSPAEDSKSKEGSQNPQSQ
How it was run: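 ER-beta-UAS-bla HEK293T (GripTite) cells carrying a UAS-driven beta-lactamase reporter, in medium with 2% charcoal-stripped FBS, were exposed to compounds for 16 hr at 37C; LiveBLAzer B/G FRET substrate was then added and fluorescence read after 2 hours at room temperature.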

[13] = biological target: Estrogen receptor beta (Homo sapiens) (UniProt Q92731); assay: qHTS assay to identify small molecule antagonists of the estrogen receptor beta (ER-beta) signaling pathway (AID 1259378; active means well fitted inhibition curve with a large enough effect in the signal ratio in the repeat runs, not every such curve was filed as active; the % refers to the signal ratio)
How it was run: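 ER-beta-UAS-bla HEK293T cells in 2% charcoal-stripped FBS medium treated with compound plus 1nM final 17-beta-estradiol for 16 hr at 37C. Beta-lactamase reporter read by FRET substrate fluorescence after 2 hours at room temperature.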

[14] = qHTS assay to identify small molecule agonists of the androgen receptor (AR) signaling pathway in the presence of an antagonist - cell viability counter screen (AID 1259379);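 further: MDA-kb2 human breast cancer cells carrying an MMTV luciferase reporter; series mostly up to about 92 µM; nearly all actives have a fitted effect of over 25% in size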
How it was run: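 Cytotoxicity counter-screen run in the same wells as the nilutamide-challenged (3.0 µM final) AR agonist assay in MDA-kb2 cells. Compounds tested at 15 concentrations for 16 h, 37 °C without CO2; CellTiter-Fluor fluorescence read.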

[15] = qHTS assay to identify small molecule agonists of the estrogen receptor beta (ER-beta) signaling pathway - cell viability counter screen (AID 1259380); further: nearly all actives have a fitted effect of over 30% in size
How it was run: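 Cell viability counter screen: CellTiter-Glo luminescence (30 min, room temperature) measured in the same wells as the beta-lactamase readout, after 16 hr compound exposure at 37C of ER-beta-bla HEK293T cells in 2% charcoal-stripped FBS medium.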

[16] = qHTS assay to identify small molecule antagonists of the androgen receptor (AR) signaling pathway using the MDA cell line in the presence of 0.5 nM R1881 - cell viability counter screen (AID 1259242); further: nearly all actives have a fitted effect of over 45% in size
How it was run: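 Live-cell protease activity was measured by CellTiter-Fluor fluorescence after 30 min. Before that, MDA-kb2 MMTV-luciferase cells had 16 hr at 37C without CO2, exposed to test compounds and 0.5 nM R1881 final.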

[17] = biological target: Estrogen receptor (Homo sapiens) (UniProt P03372); assay: qHTS assay to identify small molecule antagonists of the estrogen receptor alpha (ER-alpha) signaling pathway using the BG1 cell line in the presence of 0.1 nM 17-beta-estradiol (AID 1259244); further: nearly all actives have a fitted effect of over 50% in size
Estrogen receptor (Homo sapiens), sequence (P03372 whole entry, looked up): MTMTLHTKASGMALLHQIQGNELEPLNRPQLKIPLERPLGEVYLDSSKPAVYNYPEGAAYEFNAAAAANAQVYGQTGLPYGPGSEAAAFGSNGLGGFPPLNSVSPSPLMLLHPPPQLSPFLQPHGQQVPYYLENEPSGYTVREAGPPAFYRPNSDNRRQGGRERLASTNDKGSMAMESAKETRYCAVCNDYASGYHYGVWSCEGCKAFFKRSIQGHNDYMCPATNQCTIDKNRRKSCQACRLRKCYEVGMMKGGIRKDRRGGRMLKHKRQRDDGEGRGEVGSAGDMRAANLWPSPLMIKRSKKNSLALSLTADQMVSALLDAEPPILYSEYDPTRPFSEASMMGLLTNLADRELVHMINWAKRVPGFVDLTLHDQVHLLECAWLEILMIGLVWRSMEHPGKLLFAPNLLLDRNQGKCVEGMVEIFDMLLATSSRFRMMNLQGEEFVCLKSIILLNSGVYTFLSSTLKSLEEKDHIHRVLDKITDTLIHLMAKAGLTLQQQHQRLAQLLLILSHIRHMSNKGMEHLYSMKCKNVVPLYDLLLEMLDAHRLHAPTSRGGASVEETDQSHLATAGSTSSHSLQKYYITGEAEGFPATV
How it was run: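 Luciferase luminescence (ONE-Glo, 30 min at room temperature) was read after 22 hr at 37C exposure to compounds plus 17beta-estradiol at 0.1 nM final. Cells were VM7Luc4E2 with endogenous ER-alpha and an ERE-driven luciferase, pre-cultured 5 days in hormone-depleted medium.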

[18] = qHTS assay to identify small molecule HDAC inhibitors - cell viability counter screen (AID 1259365)
How it was run: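 Wild-type HCT-116 cells were seeded at 1,500 per well, incubated overnight at 37 C, then exposed to compounds in DMSO for 2hr. Viability was read by CellTiter-Glo luminescence after 30min at room temperature.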

[19] = biological target: Androgen receptor (Homo sapiens) (UniProt P10275); assay: qHTS assay to identify small molecule antagonists of the androgen receptor (AR) signaling pathway using the MDA cell line in the presence of 0.5 nM R1881 (AID 1259243); further: nearly all actives have a fitted effect of over 50% in size
Androgen receptor (Homo sapiens), sequence (P10275 whole entry, looked up): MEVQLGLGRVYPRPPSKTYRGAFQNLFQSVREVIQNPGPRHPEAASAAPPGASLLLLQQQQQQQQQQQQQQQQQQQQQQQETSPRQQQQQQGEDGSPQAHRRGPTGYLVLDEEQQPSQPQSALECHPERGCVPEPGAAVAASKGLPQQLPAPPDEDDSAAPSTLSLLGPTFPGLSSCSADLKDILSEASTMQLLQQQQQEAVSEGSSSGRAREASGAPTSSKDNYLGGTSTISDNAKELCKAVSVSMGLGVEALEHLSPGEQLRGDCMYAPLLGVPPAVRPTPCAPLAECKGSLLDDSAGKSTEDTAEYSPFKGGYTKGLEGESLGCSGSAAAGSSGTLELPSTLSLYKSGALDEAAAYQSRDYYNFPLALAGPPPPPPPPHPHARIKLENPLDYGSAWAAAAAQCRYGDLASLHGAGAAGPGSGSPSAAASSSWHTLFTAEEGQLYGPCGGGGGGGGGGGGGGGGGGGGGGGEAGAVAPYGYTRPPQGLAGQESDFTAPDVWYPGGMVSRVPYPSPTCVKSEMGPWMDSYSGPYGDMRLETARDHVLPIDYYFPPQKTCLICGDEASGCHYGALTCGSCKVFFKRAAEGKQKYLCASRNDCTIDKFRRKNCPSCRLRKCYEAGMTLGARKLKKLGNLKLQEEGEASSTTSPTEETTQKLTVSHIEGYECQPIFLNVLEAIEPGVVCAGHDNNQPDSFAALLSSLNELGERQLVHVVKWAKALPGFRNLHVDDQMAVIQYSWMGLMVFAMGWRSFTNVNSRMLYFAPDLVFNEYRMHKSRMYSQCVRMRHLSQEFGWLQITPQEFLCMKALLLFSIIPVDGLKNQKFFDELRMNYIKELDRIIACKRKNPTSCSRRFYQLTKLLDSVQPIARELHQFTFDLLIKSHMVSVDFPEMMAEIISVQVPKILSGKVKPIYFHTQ
How it was run: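 Luminescent reporter readout (ONE-Glo, 30 min, room temperature) after 16 hr co-treatment of MDA-kb2 cells with test compounds and 0.5 nM R1881 final, at 37C without CO2. The MMTV-driven luciferase responds to both AR and GR.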
On the % scale 0 is the no-effect control and ±100 the full control effect.

CCCCC(CC)COC(=O)c1ccccc1 (configuration not stated)
inactive: Potency [1] | Potency [2] | Potency [3] | Potency [4] | Potency [5] | Potency [6] | Potency [7] | Potency [8] | Potency [9] | outcome [10] | Potency [11] | Potency [12] | outcome [13] | Potency [14] | outcome [15]

CC(C)COC(=O)/C=C/c1ccccc1
inactive: Potency [1] | Potency [2] | Potency [3] | Potency [4] | Potency [6] | Potency [16] | Potency [17] | outcome [18] | Potency [8] | Potency [9] | outcome [10] | Potency [11] | Potency [12] | outcome [13] | Potency [14] | outcome [15]

CCCCC(CC)C(=O)OC(C)C (configuration not stated)
inactive: Potency [1] | Potency [2] | Potency [3] | Potency [4] | Potency [6] | Potency [16] | Potency [7] | outcome [18] | Potency [8] | Potency [9] | Potency [11] | Potency [14] | outcome [15]

CCCCCCCCCCCCC
inactive: Potency [1] | Potency [2] | Potency [3] | Potency [4] | Potency [6] | Potency [16] | Potency [17] | outcome [18] | outcome [10] | Potency [11] | outcome [15]

CCCC(C)CC (configuration not stated)
inactive: Potency [1] | Potency [2] | Potency [3] | Potency [4] | Potency [5] | Potency [6] | Potency [16] | outcome [18] | Potency [8] | Potency [9] | outcome [10] | Potency [11] | Potency [12] | outcome [13] | Potency [14] | outcome [15]

CCCCOC(=O)[C@@H](C)Oc1ccc(Oc2ccc(C(F)(F)F)cn2)cc1
active: Potency [1] 31.1 µM | Potency [2] 24.7 µM
inactive: Potency [3] | Potency [4] | Potency [6] | Potency [16] | Potency [17] | Potency [7] | outcome [18] | Potency [8] | Potency [9] | Potency [11] | Potency [12] | outcome [13] | Potency [14] | outcome [15]

CCCCCCCCCCCCCCCC(=O)NCCO
inactive: Potency [1] | Potency [2] | Potency [3] | Potency [4] | Potency [16] | Potency [7] | outcome [18] | Potency [8] | Potency [9] | outcome [10] | Potency [11] | Potency [14] | outcome [15]

CC(=O)OC(C)c1ccccc1 (configuration not stated)
inactive: Potency [1] | Potency [2] | Potency [3] | Potency [5] | Potency [6] | Potency [16] | Potency [17] | Potency [7] | outcome [18] | Potency [8] | Potency [9] | outcome [10] | Potency [11] | Potency [12] | outcome [13] | Potency [14] | outcome [15]

O=C(O)CCNC(=O)c1ccccc1
inactive: Potency [1] | Potency [2] | Potency [4] | Potency [5] | Potency [6] | Potency [16] | Potency [17] | Potency [7] | outcome [18] | Potency [8] | outcome [10] | Potency [11] | Potency [14] | outcome [15]

CC(C)COC(=O)COc1ccc(Cl)cc1Cl
inactive: Potency [1] | Potency [2] | Potency [4] | Potency [5] | Potency [6] | Potency [16] | outcome [19] | Potency [7] | outcome [18] | Potency [8] | Potency [9] | outcome [10] | Potency [11] | Potency [12] | outcome [13] | Potency [14] | outcome [15]

CCCCCCCCCCCCOC(C)=O
inactive: Potency [1] | Potency [2] | Potency [3] | Potency [5] | Potency [6] | Potency [16] | Potency [7] | outcome [18] | Potency [8] | outcome [10] | Potency [11] | Potency [12] | outcome [13] | Potency [14] | outcome [15]

O=C(O)Cc1cccc(-c2cc(CCCCCCc3ccc(O[C@H]4O[C@H](CO)[C@@H](O)[C@H](O)[C@@H]4O)c(-c4cccc(CC(=O)O)c4)c3)ccc2O[C@H]2O[C@H](CO)[C@@H](O)[C@H](O)[C@@H]2O)c1
inactive: activity change, negative = cytotoxicity [1] -1.38% [at 0.29 µM] | activity change, negative = cytotoxicity [2] 11.8% [at 0.29 µM] | activity change [3] -7.34% [at 0.29 µM, hits give high values] | cytotoxicity increase [5] 23.5% [at 0.29 µM] | activity change, negative = cytotoxicity [6] -0.713% [at 0.349 µM] | viability change, negative = cytotoxic [16] -0.767% [at 0.349 µM] | activity change, negative = inhibition [7] 0.203% [at 0.349 µM] | activity change, negative = cytotoxicity [18] -0.936% [at 0.349 µM] | viability change, negative = cytotoxic [9] 3.56% [at 0.349 µM] | activity change [10] -0.0491% [at 0.349 µM] | activity change, negative = cytotoxicity [14] 1.29% [at 0.35 µM] | activity change, negative = cytotoxicity [15] 7.37% [at 0.349 µM]

CCCCCCCCC(=O)OCC
inactive: Potency [1] | Potency [2] | Potency [4] | Potency [5] | Potency [6] | Potency [16] | Potency [17] | Potency [7] | outcome [18] | Potency [8] | Potency [9] | outcome [10] | Potency [11] | Potency [12] | outcome [13] | Potency [14] | outcome [15]
